# Source: PubChem (National Center for Advancing Translational Sciences (NCATS))
# EPAC2 agonist: activates human EPAC2 exchange factor. Q8WZA2. Potency, µM (top dose mostly 154 µM), usual class: activators. EPAC2 activation, biochemical qHTS; response scale: 100% = 6.5 mM cAMP response. 360,000 tested, 0.079% active; further: nearly all actives have a fitted effect of over 50% in size
#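 Nucleotide exchange monitored as fluorescence drop when BODIPY-GDP leaves Rap1B. Reaction: 100 nM EPAC2, 250 nM RAP1B-BODIPY-GDP, 50 uM GDP, room temperature, kinetic read over 30 min. Activity expressed relative to 6.5 mM cAMP.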
# EPAC1 antag: blocks human EPAC1 exchange factor | 360,000 tested, 0.14% active | O95398 | AID 720709 | Potency, µM (top dose mostly 115 µM), actives largely listed as inhibitors | EPAC1 GEF assay, Rap1b-BODIPY-GDP exchange fluorescence; further: nearly all actives have a fitted effect of over 50% in size
# EPAC1 agonist: EPAC1 (human) agonism | O95398 | AID 720707 | 360,000 tested, 0.073% active | EPAC1 agonist qHTS, biochemical assay; response scale: 100% = response to 6.5 mM cAMP | Potency, µM (highest dose often 154 µM), usual class: activators; further: nearly all actives have a fitted effect of over 60% in size
#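 Nucleotide exchange assay: 100 nM EPAC1 with 250 nM Rap1B loaded with BODIPY-GDP and 50 uM GDP, room temperature. Fluorescence (480/540 nm) read every 5 min for 30 min; signal change normalized to 6.5 mM cAMP as full agonist.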
# EPAC2 antag: EPAC2 (human) antagonism; Q8WZA2; EPAC2 GEF exchange of Rap1B-BODIPY-GDP, fluorescence; Potency, µM (top dose mostly 114 µM), usual class: inhibitors; 360,000 tested, 0.18% active; further: nearly all actives have a fitted effect of over 45% in size
# ALOX12 inh: ALOX12 (human) lipoxygenase inhibition; P18054; purified 12hLO, xylenol orange hydroperoxide absorbance; Potency, µM (doses to about 108 µM), actives largely listed as inhibitors; 580,000 tested, 1.1% active; AID 1671190
#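 Hydroperoxide product was detected by ferrous iron/xylenol orange as the 573 to 405 nm absorbance ratio. Arachidonic acid at 40 uM (final) was turned over for 30 min at room temperature by 150 nM human 12hLO, pH 7.0 Hepes buffer, after 15 min compound preincubation.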
# USP1 inh: inhibitors of human USP1/UAF1 deubiquitinase. recombinant USP1/UAF1, Ub-Rhodamine cleavage fluorescence. Potency, µM (doses to about 57.1 µM), most hits filed as inhibitors. 390,000 tested, 0.23% active; further: nearly all actives have a fitted effect of over 60% in size
# Target sequence (O94782 whole entry, looked up): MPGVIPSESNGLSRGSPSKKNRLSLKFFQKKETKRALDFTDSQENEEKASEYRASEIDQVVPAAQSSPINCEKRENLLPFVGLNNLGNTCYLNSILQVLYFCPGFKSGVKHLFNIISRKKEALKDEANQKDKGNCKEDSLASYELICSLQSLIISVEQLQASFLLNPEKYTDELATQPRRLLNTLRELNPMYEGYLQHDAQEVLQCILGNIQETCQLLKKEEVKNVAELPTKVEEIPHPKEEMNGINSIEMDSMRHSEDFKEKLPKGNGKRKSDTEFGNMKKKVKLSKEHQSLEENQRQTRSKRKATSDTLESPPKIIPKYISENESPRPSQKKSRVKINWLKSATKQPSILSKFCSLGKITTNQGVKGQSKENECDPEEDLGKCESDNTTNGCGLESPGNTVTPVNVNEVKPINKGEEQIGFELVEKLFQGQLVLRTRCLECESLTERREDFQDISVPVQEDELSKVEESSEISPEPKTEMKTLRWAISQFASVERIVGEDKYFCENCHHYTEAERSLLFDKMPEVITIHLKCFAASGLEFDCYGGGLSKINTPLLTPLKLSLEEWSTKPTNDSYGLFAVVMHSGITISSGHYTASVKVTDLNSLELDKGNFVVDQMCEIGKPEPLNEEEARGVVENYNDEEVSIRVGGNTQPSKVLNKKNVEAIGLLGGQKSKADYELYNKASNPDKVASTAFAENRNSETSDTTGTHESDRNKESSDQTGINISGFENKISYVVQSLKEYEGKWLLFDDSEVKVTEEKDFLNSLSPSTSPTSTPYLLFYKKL
#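 USP1/UAF1 complex (1 nM) preincubated 15 min at room temperature with compound, then Ub-Rho substrate (150 nM final) added. Kinetic fluorescence at 480/540 nm over 6 reads at 60 s intervals; 50 mM HEPES pH 7.8, 0.5 mM EDTA, 0.1 mg/ml BSA, 1 mM TCEP, 0.01% Tween-20.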
# A number is an active result; n = inactive; u = inconclusive; x = not tested or not shown; ! = a repeat was not active; [ ] = another dose, or the depositor's remark. Only some compounds are listed: those with a hit (about 1.3% of all), similar ones and a draw of the others. The call rests on the fitted dose curve; in most records, active means well fitted curve in the direction sought with a large enough effect; inconclusive means small, poorly fitted or top-dose-only effect, or another doubt; inactive means no such curve, though single readings can be large; an effect the other way counts as inactive or inconclusive.
SMILES,EPAC2 agonist,EPAC1 antag,EPAC1 agonist,EPAC2 antag,ALOX12 inh,USP1 inh
CC1Cc2nc(SCC(=O)N3CCCC3)n(-c3ccccc3)c(=O)c2S1 (centres undefined),x,x,x,x,n,x
NS(=O)(=O)c1ccc(CCNC(=O)CNCCc2ccccc2)cc1,n,n,n,n,0.631µM,n
Cc1occc1C(=O)OCC(=O)c1sc2ccccc2c1C,x,x,x,x,32µM,x
c1ccc(-c2c3c(nc4ccccc24)CCSC3)cc1,x,x,x,x,n,x
COc1cccc(NC(C)c2nc3scc(-c4cccs4)c3c(=O)[nH]2)c1 (centres undefined),x,x,x,x,n,x
CCOc1ccc(NC(=O)c2nn(C)c(=O)c3ccccc23)cc1S(=O)(=O)N1CCCC1,x,x,x,x,n,x
COC(=O)c1ccc(CSc2n[nH]c(=S)s2)o1,n,n,n,n,16µM,n
COc1ccc(OC)c2sc(N(CCCN(C)C)C(=O)CCS(=O)(=O)c3ccccc3)nc12,n,n,n,n,n,n
CN(CCO)c1ccc(C=NNc2ccc([N+](=O)[O-])cc2S(=O)(=O)Nc2ccccc2C(=O)O)cc1,n,50.1µM,n,u,39.8µM,n
NC(=S)Nc1nc2ccccc2s1,n,n,n,n,6.3µM,n
N#Cc1c(-c2ccccc2)cc(-c2ccc3c(c2)OCO3)[nH]c1=O,n,n,n,n,u,n
Cc1cc(F)ccc1NC(=O)c1cc(-c2ccc[nH]2)n[nH]1,x,x,x,x,18µM,x
CCc1noc(-c2cccn3c(CNC(=O)c4ccc5ccccc5n4)nnc23)n1,x,x,x,x,n,x
Cc1sc(NC(=O)C2CCCC2)c(C#N)c1C,n,n,n,n,u,n
COc1ccc(C(=O)N2CCCC(n3cc(-c4nc(-c5ccccc5)no4)nn3)C2)cc1F (centres undefined),x,x,x,x,n,x
CCNc1ccc(S(=O)(=O)N(C)C)cc1[N+](=O)[O-],n,n,n,n,44.7µM,n
CC1CCN(c2ccc3c(c2)S(=O)(=O)c2cccc(C(=O)O)c2C3=O)CC1,n,n,n,n,n,u
Cc1ccc(SCC(=O)c2ccc(S(C)(=O)=O)cc2)cc1,x,x,x,x,n,x
CC1CN(Cc2ccccc2)C(=O)N(c2ccccc2)C1=O (centres undefined),n,n,n,n,n,n
CC1=C[C@@H](CNC(=O)NC(C)C)[C@H](C(C)C)C[C@H]1Cc1nnc(-c2ccccc2F)o1,x,x,x,x,n,x
CNC(=S)NCCCCc1cnc[nH]1,x,x,x,x,n,x
COc1cc(C#N)ccc1OC(C(=O)NC1CC1)c1ccccc1 (centres undefined),x,x,x,x,n,x
Cc1csc(NC(=O)c2cc(C)nc3ccccc23)n1,n,n,n,n,n,u
O=C(CSc1nnc2c3c4c(sc3ncn12)CCCC4)Nc1cccc(Cl)c1,x,x,x,x,n,x
S=c1nc(-c2ccccc2Br)[nH][nH]1,n,n,n,n,25µM,n
SMILES,EPAC2 agonist,EPAC1 antag,EPAC1 agonist,EPAC2 antag,ALOX12 inh,USP1 inh
O=C1NCc2ccccc2CC12CCN(Cc1ccc(Br)cc1)C2 (centres undefined),x,x,x,x,28µM,x
CN(C)C(=O)c1ccc(NC(=O)c2cc(-c3ccco3)nc3ccccc23)cc1,n,n,n,n,15.8µM!,n
CC(=O)Nc1ccc(NC(=O)C(c2ccccc2)c2ccccc2)cc1,n,n,n,n,n,n
Cn1ccc2cc3c(cc21)CCN3C(=O)Nc1cccnc1,n,n,n,n,9.7µM!,n
CC(=O)C[C@@H]1OC[C@H](C(C)C)N1S(=O)(=O)c1ccc(C)cc1,n,n,n,n,n,x
C=CC[C@H]1CC=C[C@H](CC=C)[N+]1(C)C,x,x,x,x,7.1µM!,x
COc1ccc(C(=O)NCC(=O)NNC(=O)CSc2ccc(C)cc2)cc1,x,x,x,x,n,x
Cc1nn(-c2ccc(F)cc2)c(C)c1[C@@H]1C=C[C@@H](NC(=O)CC(C)(C)CC(=O)O)C1,x,x,x,x,20µM,x
CC(=O)c1ccc(NC(=S)NCCc2ccc(Cl)cc2)cc1,x,x,x,x,50µM,x
CN1CCN(C(=O)c2cnc(Cc3c[nH]c4ccccc34)c(I)c2)CC1,x,x,x,x,n,x
CCOc1ccc(N(C)c2ccc(/C=C3/SC(=S)NC3=O)cc2)cc1,n,n,n,n,n,u
Cc1oc(-c2ccccc2)nc1C(=O)Nc1ccccc1C(N)=O,x,x,x,x,n,x
COc1cccc(C(=O)NNC(=S)NC2CCCCC2)c1,n,50µM,n,n,n,n
OCCCNC(=S)Nc1ccc(Cl)cc1,x,x,x,x,50µM,x
Cc1oc(-c2ccccc2)nc1C(=O)NC(C)CN1CCOCC1 (centres undefined),x,x,x,x,n,x
Cc1cc(C)n2nc(SC(C)C(=O)Nc3cc(Cl)cc(Cl)c3)nc2n1 (centres undefined),x,x,x,x,n,x
CC(=O)Nc1ccc(NC(=O)C(C)OC(=O)C2CCC2)cc1 (centres undefined),n,n,n,n,n,n
CC1(C)Nc2ccc(O)cc2-c2c1ssc2=S,n,n,n,n,45µM,n
O=C1S/C(=C\C=C\c2ccco2)C(=O)N1c1ccccc1,n,89.1µM,n,n,28.2µM,n
Cn1c(=O)c2nc(SCCC(=O)O)n(Cc3ccccc3)c2n(C)c1=O,x,x,x,x,n,x
CCN(CC)C(=S)SC/C(=N/Nc1ccc(Br)cc1)c1ccccc1,x,x,x,x,7.94µM,x
CCCCN(CCCC)C(=O)c1ccc(N)cc1,x,x,x,x,16µM,x
N=C1/C(=C\c2coc3ccc(O)cc3c2=O)C(=O)N=C2SC=CN12,63.1µM,n,89.1µM,n,u,28.2µM
Cc1ccc2oc(C(=O)N3CCC(c4nc5ccccc5o4)CC3)c(C)c2c1,x,x,x,x,n,x
O=C1C=C(Nc2ccc(F)cc2)c2ccccc2C1=O,n,n,n,n,n,25.1µM
Fc1ccc(-c2n[nH]c(=S)n2Cc2ccccc2)cc1,n,n,n,n,x,n
CN(C)CC(C)(C)CNC(=S)Nc1ccc(S(=O)(=O)N2CCOCC2)cc1,n,n,n,n,n,n
COC(=O)C1CCC(=S)N1C(=O)c1ccccc1 (centres undefined),n,n,n,n,8.9µM,n
COc1cc(/C=C2\COC/C(=C\c3ccc(O)c(OC)c3)C2=O)ccc1O,n,89µM,n,n,u,n
CC(NC(=O)OCc1ccccc1)C(=O)O (centres undefined),x,x,x,x,n,x
